# Data reported in PubChem BioAssay (EPA / NIEHS).
# Results filed as inconclusive are left out. The source holds several records for some structures; these can differ, active in one and inactive in another. The source made the active and inactive calls. The calls were made as follows: active = hit-call score of the fitted dose curve at least 0.9, where 1 is the maximum; inconclusive = response in the unintended direction; inactive = score below 0.9.
# Experiments:
# [1] = target: human Matrix Metalloproteinase-9 (MMP9), MMP9 (gene 4318) (UniProt P14780); assay: NVS_ENZ_hMMP9: NovaScreen (NVS) Enzymatic Assay for human Matrix Metalloproteinase-9 (MMP9) (AID 2283190);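 also: cell-free recombinant MMP9 protease activity read by fluorescent substrate signal; active means inhibition seen as loss of fluorescence signal versus DMSO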
# In short: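 Extracted enzyme, fluorescent substrate, 1 h post-dose read. Single conc 25 uM in duplicate, then concentration series for actives. Activity = signal loss relative to DMSO negative control.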
# [2] = target: human Phosphoinositide 3-kinase alpha (PI3Ka), PIK3CA (gene 5290) (UniProt P42336); assay: NVS_ENZ_hPI3Ka: NovaScreen (NVS) Enzymatic Assay for human Phosphoinositide 3-kinase alpha (PI3Ka) (AID 2283196)
# In short: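 Fluorescence/mobility-shift readout of substrate conversion by recombinant enzyme, 1 h post-dosing. Primary screen in duplicate at 25 uM; actives (e.g. ≥30% inhibition) retested in singleton concentration-response, top concentration 50 uM.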
# [3] = target: human Matrix Metalloproteinase-2 (MMP2), MMP2 (gene 4313) (UniProt P08253); assay: NVS_ENZ_hMMP2: NovaScreen (NVS) Enzymatic Assay for human Matrix Metalloproteinase-2 (MMP2) (AID 2283184)
# In short: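 Compounds first screened in duplicate at a single 25 uM, with actives followed up in concentration series. Recombinant human MMP2 cleaves a fluorogenic substrate; fluorescence taken at 1 h, inhibition fitted relative to DMSO.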
# [4] = target: human Phosphodiesterase 5 (PDE5), PDE5A (gene 8654) (UniProt O76074); assay: NVS_ENZ_hPDE5: NovaScreen (NVS) Enzymatic Assay for human Phosphodiesterase 5 (PDE5) (AID 2283194)
# In short: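 Screening began in duplicate at 25 uM, with actives taken into concentration-response. Enzyme activity of recombinant PDE5 toward its substrate was measured at 1 h by fluorescence mobility-shift detection, relative to DMSO controls.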
# [5] = target: human Protein Phosphatase, Mg2+/Mn2+ Dependent 1A (PPM1A), PPM1A (gene 5494) (UniProt P35813); assay: NVS_ENZ_hPPM1A: NovaScreen (NVS) Enzymatic Assay for human Protein Phosphatase, Mg2+/Mn2+ Dependent 1A (PPM1A) (AID 2283198)
# In short: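 Primary screen in duplicate at 25 uM, with actives then titrated to a maximum of 50 uM. Recombinant PPM1A dephosphorylation of fluorescent substrate measured at 1 h, with substrate and product separated by mobility shift; inhibition fitted against DMSO.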
# [6] = target: cAMP-dependent protein kinase catalytic subunit alpha (Homo sapiens) (UniProt P17612); assay: NVS_ENZ_hPKA: NovaScreen (NVS) Enzymatic Assay for human Protein Kinase A (PKA) (AID 2283192)
# In short: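 Cell-free kinase activity read by fluorescence after mobility-shift separation of substrate and product, 1 h post-dosing. Single-concentration duplicate screen (25 uM) preceded singleton concentration series (top 50 uM); loss of signal versus DMSO.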
# [7] = target: human Matrix Metalloproteinase-3 (MMP3), MMP3 (gene 4314) (UniProt P08254); assay: NVS_ENZ_hMMP3: NovaScreen (NVS) Enzymatic Assay for human Matrix Metalloproteinase-3 (MMP3) (AID 2283185)
# In short: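 Fluorescent substrate turnover by recombinant MMP3 read after 1 h, signal loss scored against DMSO. Compounds first run in duplicate at 25 uM single dose, then actives confirmed by concentration series.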
# [8] = target: human Mitogen- and Stress-activated Protein Kinase-1 (Msk1), RPS6KA5 (gene 9252) (UniProt O75582); assay: NVS_ENZ_hMsk1: NovaScreen (NVS) Enzymatic Assay for human Mitogen- and Stress-activated Protein Kinase-1 (Msk1) (AID 2283187)
# In short: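 Chemicals first run in duplicate at 25 uM, with actives followed up in singleton concentration series to 50 uM maximum. Enzyme activity came from substrate/product mobility-shift separation with fluorescence detection after 1 h incubation of the recombinant protein.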
# [9] = target: human Phosphodiesterase 4A1 (PDE4A1), PDE4A (gene 5141) (UniProt P27815); assay: NVS_ENZ_hPDE4A1: NovaScreen (NVS) Enzymatic Assay for human Phosphodiesterase 4A1 (PDE4A1) (AID 2283191)
# In short: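 Fluorescent substrate turnover by recombinant PDE4A1 read after 1 h by mobility-shift separation. Primary duplicate screen at 25 uM; hits retested in concentration series with a 50 uM maximum, relative to DMSO.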
# [10] = target: human Phosphodiesterase 10 (PDE10), PDE10A (gene 10846) (UniProt Q9Y233); assay: NVS_ENZ_hPDE10: NovaScreen (NVS) Enzymatic Assay for human Phosphodiesterase 10 (PDE10) (AID 2283195)
# In short: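 Fluorescence readout after mobility-shift separation of substrate and product, 1 h reaction with recombinant human enzyme. Single-concentration duplicates at 25 uM, then concentration-response up to 50 uM for chemicals reaching threshold; DMSO baseline.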
# Sequence of human Phosphoinositide 3-kinase alpha (PI3Ka), PIK3CA (gene 5290) (P42336 whole entry, looked up): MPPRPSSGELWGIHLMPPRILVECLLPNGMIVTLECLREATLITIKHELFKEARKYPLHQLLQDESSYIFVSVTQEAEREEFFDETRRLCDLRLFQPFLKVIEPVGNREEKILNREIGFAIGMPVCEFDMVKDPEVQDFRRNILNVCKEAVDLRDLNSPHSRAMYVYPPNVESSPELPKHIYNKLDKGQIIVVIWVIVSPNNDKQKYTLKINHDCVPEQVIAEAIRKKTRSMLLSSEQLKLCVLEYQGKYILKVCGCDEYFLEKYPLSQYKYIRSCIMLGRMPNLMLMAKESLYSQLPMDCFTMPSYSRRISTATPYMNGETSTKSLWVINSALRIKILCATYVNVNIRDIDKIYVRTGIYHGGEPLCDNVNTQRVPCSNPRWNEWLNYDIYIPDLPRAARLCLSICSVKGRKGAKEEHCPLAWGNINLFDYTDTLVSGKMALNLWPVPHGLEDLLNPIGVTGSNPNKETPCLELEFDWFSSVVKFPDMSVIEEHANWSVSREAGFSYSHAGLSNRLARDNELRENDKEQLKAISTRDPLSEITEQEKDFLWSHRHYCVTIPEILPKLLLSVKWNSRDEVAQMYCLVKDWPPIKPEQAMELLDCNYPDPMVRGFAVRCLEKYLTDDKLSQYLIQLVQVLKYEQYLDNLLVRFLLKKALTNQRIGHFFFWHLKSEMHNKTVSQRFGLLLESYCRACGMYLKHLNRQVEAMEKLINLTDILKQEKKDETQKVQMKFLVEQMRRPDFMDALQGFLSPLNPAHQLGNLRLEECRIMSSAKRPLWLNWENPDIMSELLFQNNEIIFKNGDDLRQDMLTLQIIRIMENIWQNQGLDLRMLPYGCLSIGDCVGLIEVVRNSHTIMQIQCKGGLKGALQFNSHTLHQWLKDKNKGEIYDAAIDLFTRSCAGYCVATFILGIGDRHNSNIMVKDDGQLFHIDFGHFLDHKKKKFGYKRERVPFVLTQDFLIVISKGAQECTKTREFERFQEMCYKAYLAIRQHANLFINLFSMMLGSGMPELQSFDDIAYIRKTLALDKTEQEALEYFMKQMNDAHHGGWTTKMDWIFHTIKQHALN
# Sequence of human Matrix Metalloproteinase-3 (MMP3), MMP3 (gene 4314) (P08254 whole entry, looked up): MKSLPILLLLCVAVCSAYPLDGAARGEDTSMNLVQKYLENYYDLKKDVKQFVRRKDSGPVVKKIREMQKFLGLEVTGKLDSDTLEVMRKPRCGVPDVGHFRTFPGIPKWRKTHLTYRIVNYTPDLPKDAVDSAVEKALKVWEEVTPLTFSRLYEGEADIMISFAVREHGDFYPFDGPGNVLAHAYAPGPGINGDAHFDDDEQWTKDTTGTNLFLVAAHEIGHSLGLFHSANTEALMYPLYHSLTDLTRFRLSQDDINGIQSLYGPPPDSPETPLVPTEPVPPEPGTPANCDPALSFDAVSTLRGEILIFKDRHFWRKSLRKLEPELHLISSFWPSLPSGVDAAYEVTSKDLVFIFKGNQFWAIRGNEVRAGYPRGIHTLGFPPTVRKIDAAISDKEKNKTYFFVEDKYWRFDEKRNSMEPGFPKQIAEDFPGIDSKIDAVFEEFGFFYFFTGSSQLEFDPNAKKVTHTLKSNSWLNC
# Sequence of human Phosphodiesterase 4A1 (PDE4A1), PDE4A (gene 5141) (P27815 whole entry, looked up): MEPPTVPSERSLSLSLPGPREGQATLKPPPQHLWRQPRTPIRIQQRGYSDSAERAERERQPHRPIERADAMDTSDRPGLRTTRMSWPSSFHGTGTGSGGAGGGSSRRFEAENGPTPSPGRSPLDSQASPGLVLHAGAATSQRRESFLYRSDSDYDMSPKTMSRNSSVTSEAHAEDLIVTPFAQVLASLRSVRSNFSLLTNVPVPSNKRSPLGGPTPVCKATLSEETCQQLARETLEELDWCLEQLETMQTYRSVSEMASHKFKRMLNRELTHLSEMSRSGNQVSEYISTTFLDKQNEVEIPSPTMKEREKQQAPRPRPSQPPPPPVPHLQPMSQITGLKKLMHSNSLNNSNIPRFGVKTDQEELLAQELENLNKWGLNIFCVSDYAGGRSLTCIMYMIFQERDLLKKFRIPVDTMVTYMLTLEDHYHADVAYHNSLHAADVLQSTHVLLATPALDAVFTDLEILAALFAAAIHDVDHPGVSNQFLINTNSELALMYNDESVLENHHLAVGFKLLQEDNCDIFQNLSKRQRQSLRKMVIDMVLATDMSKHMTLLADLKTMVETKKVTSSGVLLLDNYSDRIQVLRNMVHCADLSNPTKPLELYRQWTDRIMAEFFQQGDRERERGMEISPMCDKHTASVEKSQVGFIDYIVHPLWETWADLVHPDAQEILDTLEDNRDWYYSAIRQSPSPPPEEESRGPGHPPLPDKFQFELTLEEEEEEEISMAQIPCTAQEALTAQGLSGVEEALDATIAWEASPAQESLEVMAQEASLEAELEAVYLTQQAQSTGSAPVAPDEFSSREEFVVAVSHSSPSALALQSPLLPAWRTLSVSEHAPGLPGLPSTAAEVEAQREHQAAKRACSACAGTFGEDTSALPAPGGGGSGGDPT
# Sequence of human Protein Phosphatase, Mg2+/Mn2+ Dependent 1A (PPM1A), PPM1A (gene 5494) (P35813 whole entry, looked up): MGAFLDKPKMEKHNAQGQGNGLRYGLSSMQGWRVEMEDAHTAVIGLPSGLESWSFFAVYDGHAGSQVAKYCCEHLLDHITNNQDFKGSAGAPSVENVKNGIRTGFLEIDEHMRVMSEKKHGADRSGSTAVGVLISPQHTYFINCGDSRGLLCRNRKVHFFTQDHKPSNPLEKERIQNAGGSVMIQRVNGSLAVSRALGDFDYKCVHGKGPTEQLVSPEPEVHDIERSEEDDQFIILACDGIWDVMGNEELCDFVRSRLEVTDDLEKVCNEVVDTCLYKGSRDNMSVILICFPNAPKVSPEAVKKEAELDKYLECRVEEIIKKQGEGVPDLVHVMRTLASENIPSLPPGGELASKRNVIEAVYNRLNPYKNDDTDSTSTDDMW
# Sequence of human Phosphodiesterase 10 (PDE10), PDE10A (gene 10846) (Q9Y233 whole entry, looked up): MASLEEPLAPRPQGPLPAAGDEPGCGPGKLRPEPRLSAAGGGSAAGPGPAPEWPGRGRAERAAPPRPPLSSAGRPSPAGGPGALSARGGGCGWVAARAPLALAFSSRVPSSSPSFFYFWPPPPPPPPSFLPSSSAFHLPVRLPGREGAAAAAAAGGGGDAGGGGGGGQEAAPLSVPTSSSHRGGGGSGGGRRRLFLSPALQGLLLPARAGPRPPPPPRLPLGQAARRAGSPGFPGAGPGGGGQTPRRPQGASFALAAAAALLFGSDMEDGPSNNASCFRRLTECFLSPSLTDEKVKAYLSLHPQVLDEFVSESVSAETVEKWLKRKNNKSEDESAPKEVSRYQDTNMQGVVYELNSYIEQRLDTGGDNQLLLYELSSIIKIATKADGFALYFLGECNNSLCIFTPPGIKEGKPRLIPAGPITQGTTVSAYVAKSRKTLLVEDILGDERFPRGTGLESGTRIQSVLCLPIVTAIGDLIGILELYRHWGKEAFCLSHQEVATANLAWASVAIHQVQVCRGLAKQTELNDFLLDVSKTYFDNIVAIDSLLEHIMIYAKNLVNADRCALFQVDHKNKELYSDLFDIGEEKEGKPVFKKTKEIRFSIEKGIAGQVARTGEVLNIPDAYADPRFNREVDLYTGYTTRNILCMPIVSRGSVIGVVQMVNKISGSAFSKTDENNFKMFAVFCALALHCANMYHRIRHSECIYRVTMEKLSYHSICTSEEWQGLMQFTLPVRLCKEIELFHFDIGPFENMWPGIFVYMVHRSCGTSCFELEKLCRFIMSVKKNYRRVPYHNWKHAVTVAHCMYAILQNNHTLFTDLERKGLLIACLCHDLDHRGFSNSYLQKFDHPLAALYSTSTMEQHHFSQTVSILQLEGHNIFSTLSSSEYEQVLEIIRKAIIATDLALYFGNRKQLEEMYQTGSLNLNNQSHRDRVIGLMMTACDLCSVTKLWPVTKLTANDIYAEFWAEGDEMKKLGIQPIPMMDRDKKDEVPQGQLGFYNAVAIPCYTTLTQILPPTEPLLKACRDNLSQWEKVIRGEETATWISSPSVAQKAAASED
# Sequence of human Matrix Metalloproteinase-2 (MMP2), MMP2 (gene 4313) (P08253 whole entry, looked up): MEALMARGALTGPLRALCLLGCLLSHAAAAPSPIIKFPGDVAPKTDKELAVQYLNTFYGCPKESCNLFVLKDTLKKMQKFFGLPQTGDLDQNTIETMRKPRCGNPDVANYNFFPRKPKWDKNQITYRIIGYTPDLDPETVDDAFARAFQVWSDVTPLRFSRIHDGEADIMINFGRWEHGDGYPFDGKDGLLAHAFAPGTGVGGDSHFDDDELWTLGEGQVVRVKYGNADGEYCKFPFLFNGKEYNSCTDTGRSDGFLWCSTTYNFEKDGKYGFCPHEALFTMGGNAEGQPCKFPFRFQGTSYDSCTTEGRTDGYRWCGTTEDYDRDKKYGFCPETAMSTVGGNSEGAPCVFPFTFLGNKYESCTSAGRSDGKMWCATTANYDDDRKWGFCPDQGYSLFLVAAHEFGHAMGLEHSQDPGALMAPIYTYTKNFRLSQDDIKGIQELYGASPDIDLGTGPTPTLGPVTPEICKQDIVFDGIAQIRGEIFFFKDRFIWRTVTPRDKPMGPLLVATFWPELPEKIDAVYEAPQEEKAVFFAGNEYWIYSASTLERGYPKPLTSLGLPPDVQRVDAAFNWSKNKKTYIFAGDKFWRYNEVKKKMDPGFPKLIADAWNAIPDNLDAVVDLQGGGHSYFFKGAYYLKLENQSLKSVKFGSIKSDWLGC
structure (smiles),measurement,setting,value
Oc1ccc(C(c2ccc(O)cc2)C(Cl)(Cl)Cl)cc1,outcome,[1],inactive
same,AC50,[2],29.1 µM (active)
CCCCCOC(=O)COc1cc(N2C(=O)C3=C(CCCC3)C2=O)c(F)cc1Cl,outcome,[3],inactive
CCOC(=O)c1ccc(O)cc1,outcome,[4],inactive
same,outcome,[5],inactive
COC(=O)c1ccccc1S(=O)(=O)NC(=O)Nc1nc(OC(F)F)cc(OC(F)F)n1,outcome,[6],inactive
C[C@]12C[C@H](O)[C@H]3[C@@H](CCC4=CC(=O)CC[C@@]43C)[C@@H]1CC[C@@H]2C(=O)CO,outcome,[7],inactive
O=C(O)C1(C(=O)Nc2ccc(Cl)cc2Cl)CC1,AC50,[3],8.27 µM (active)
same,outcome,[7],inactive
same,outcome,[8],inactive
same,AC50,[9],24.2 µM (active)
same,AC50,[4],13 µM (active)
same,AC50,[10],34.9 µM (active)
CCSC(=O)N(CC(C)C)CC(C)C,outcome,[2],inactive
CSC(=O)c1cccc2nnsc12,outcome,[9],inactive
same,outcome,[4],inactive
C[C@]12CC[C@@H]3c4ccc(O)cc4C[C@@H](CCCCCCCCCS(=O)CCCC(F)(F)C(F)(F)F)[C@H]3[C@@H]1CC[C@@H]2O (stereo partly drawn),outcome,[7],inactive
CC(C)(c1ccc(O)cc1)c1ccc(O)cc1,outcome,[7],inactive
same,AC50,[2],25.4 µM (active)
same,outcome,[2],inactive
same,outcome,[5],inactive
COC(=O)c1c(Cl)nn(C)c1S(=O)(=O)NC(=O)Nc1nc(OC)cc(OC)n1,outcome,[4],inactive
CC(=O)S[C@@H]1CC2=CC(=O)CC[C@]2(C)[C@H]2CC[C@@]3(C)[C@@H](CC[C@@]34CCC(=O)O4)[C@H]12,AC50,[10],14.4 µM (active)
